# From PubChem BioAssay (NCATS)
# Values joined by “and” are separate entries in the source; they are usually repeats but may differ in a detail not shown here. Equal entries are not always repeated. Records with an inconclusive call do not appear. Where a structure was tested more than once in an assay, its records may differ in their call. Active and inactive are the calls of the source. Unless noted, calls come from the whole dose curve; as a rule, active = well fitted curve in the direction sought with a large enough effect; inconclusive = small, poorly fitted or top-dose-only effect, or another doubt; inactive = no such curve, though single readings can be large; an effect the other way counts as inactive or inconclusive.
# Legend:
# [1] = qHTS to identify inhibitors of the type 1 interferon - major histocompatibility complex class I in skeletal muscle: primary screen against the NCATS Mechanism Interrogation Plate v5.0 (MIPE) Libary (AID 1347411); note: nearly all actives have a fitted effect of over 65% in size; note: potency is the fitted concentration of half-maximal effect;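 for activity change, negative = inhibition: plate controls were vehicle for no effect and reference inhibitor for full effect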
# Outline: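 Immortalized human myoblasts (C25cl48) with HiBit knocked into endogenous HLA-B*08:01 were stimulated with 4 ng/ml IFN-beta and given compounds in 11-point 1:3 titration from 46 uM. After 24 h at 37 C, lytic HiBiT luminescence was read.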
# [2] = Primary qHTS for inhibitors of nuclear receptor binding SET domain protein 2 (NSD2) in an RCH-ACV wild type WT cells (2C) (AID 1645877); note: nearly all actives have a fitted effect of over 70% in size; note: potency is the fitted concentration of half-maximal effect
# [3] = target: Glutathione peroxidase 1 (Homo sapiens) (UniProt P07203); experiment: Primary qHTS Assay for Inhibitors of Recombinant Selenoprotein Glutathione Peroxidase 1 (GPX1) (AID 1845191); note: nearly all actives have a fitted effect of over 65% in size; note: potency is the fitted concentration of half-maximal effect
# Sequence of Glutathione peroxidase 1 (Homo sapiens) (P07203 whole entry, looked up): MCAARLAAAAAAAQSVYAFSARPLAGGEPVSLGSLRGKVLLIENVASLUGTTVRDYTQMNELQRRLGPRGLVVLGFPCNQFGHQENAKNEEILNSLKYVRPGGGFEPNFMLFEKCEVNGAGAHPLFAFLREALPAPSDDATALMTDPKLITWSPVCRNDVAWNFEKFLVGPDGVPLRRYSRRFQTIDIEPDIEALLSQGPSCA
# Outline: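 GR-coupled assay: compounds preincubated 30 min at room temperature with GPX1, then reaction started with CHP; final 10 nM GPX1, 1 mM GSH, 0.5 mM CHP, 0.5 mM NADPH, 100 nM GR, 0.01% BSA, pH 7.5 Tris buffer. NADPH fluorescence (340/450 nm) read at 0 and 15 min.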
# [4] = qHTS drug screen for cell cycle checkpoint inhibitors in PARPi-resistant BRCA-mutant ovarian cancer cell lines. (AID 1963452; calls by dose curve); conditions: PEO1/OlaR viability, CellTiter-Glo luminescence, 96 h, stronger effect = lower value
# Outline: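 PEO1, PEO4 and PEO1/OlaR ovarian cancer cells, 600 per well, exposed 96 h at 37C to a dilution series. Viability read by CellTiter-Glo luminescence, normalized to DMSO and empty wells; activity summarized as Z-AUC.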
# [5] = target: Phospholipid hydroperoxide glutathione peroxidase GPX4 (Homo sapiens) (UniProt P36969); experiment: Primary qHTS Assay for Inhibitors of Recombinant Selenoprotein Glutathione Peroxidase 4 (GPX4) (AID 1845192); conditions: outcome: dose series up to 50 µM unless noted; note: nearly all actives have a fitted effect of over 65% in size; note: potency is the fitted concentration of half-maximal effect; for activity change, negative = inhibition: % is set by controls: 0 for no effect and ±100 for the full control effect
# Sequence of Phospholipid hydroperoxide glutathione peroxidase GPX4 (Homo sapiens) (P36969 whole entry, looked up): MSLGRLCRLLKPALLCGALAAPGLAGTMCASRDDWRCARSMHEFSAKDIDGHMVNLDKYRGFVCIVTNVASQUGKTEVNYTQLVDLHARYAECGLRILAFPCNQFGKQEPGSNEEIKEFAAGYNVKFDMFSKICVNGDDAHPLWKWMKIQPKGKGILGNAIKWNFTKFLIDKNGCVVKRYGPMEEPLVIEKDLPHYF
# Outline: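 GR-coupled assay: recombinant GPX4 preincubated 30 min with compound at room temperature; final 200 nM GPX4, 1 mM GSH, 0.5 mM cumene hydroperoxide, 0.5 mM NADPH, 100 nM GR, 0.01% BSA, pH 7.5 Tris. NADPH fluorescence (340/450 nm) read at 0 and 15 min.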
# [6] = Primary qHTS for inhibitors of nuclear receptor binding SET domain protein 2 (NSD2) in an isogenic RCH-ACV NSD2 p.E1099K mutant (9B) (AID 1645876); note: nearly all actives have a fitted effect of over 70% in size; note: potency is the fitted concentration of half-maximal effect; for activity change, negative = viability loss: % is set by controls: 0 for no effect and ±100 for the full control effect
# [7] = qHTS assay to identify inhibitors of the type 1 interferon - major histocompatibility complex class I in skeletal muscle: Counter screen cell viability and HiBit confirmation (AID 1347412); conditions: iHSKM muscle cells + IFN-b, HiBiT or CellTiter-Glo, 24 h; for activity change, negative = inhibition: at 45.9 µM (top of the series); note: potency is the fitted concentration of half-maximal effect; for activity change, negative = inhibition: % is set by controls: 0 for no effect and ±100 for the full control effect; for all read-outs here: nearly all actives have a fitted effect of over 60% in size
# Outline: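 HLA-B*08:01–HiBiT knock-in immortalized human myoblasts (C25cl48) stimulated with 4.0 ng/ml human IFN-beta and dosed with compound in a 12-point 1:3 titration (top final 46 uM). After 24 hrs at 37 C, HiBiT lytic luminescence or CellTiter Glo ATP read out.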
# [8] = measured here: PEO1 parental Z-AUC
molecule,measurement,setting,value
Cc1ccc(NC(=O)[C@H]2CCCN(C(=O)c3c(C)cccc3F)[C@H]2c2ccc(NC3CCCC3)cc2)cc1C(F)(F)F,Potency,[1],inactive
same,Potency,[2],inactive
same,Potency,[3],inactive
same,Z-AUC,[4],-0.612 (inactive)
same,Z-AUC,[4]; [8],0.0404
same,Z-AUC,[4]; measured here: PEO4 Z-AUC,-0.339
C=C1/C(=C/C=C2\CCCC3(C)[C@@H]([C@H](C)/C=C/C=C/C(O)(CC)CC)CC[C@@H]23)C[C@@H](O)C[C@@H]1O (stereo partly specified),Potency,[1],inactive
same,Potency,[2],18.6 µM (active)
same,Potency,[3],inactive
same,Potency,[5],inactive and 15.8 µM (active)
same,Z-AUC,[4],-0.128 (inactive)
same,Z-AUC,[4]; [8],-0.195
same,Z-AUC,[4]; measured here: PEO4 Z-AUC,-0.444
CC(C)Oc1ccc(-c2nn([C@@H](C)c3oc4ccc(F)cc4c(=O)c3-c3cccc(F)c3)c3ncnc(N)c23)cc1F,Potency,[1],inactive
same,Potency,[3],inactive
same,Potency,[5],inactive
same,Z-AUC,[4],0.0255 (inactive)
same,Z-AUC,[4]; [8],-0.265
same,Z-AUC,[4]; measured here: PEO4 Z-AUC,-0.0554
CCOCOC[C@H](C[C@H](C)C(=O)NO)NC(=O)c1ccc(Oc2ccccc2)cc1,Potency,[1],inactive
same,Potency,[3],inactive
same,Potency,[5],inactive
same,Z-AUC,[4],0.6 (inactive)
same,Z-AUC,[4]; [8],0.894
same,Z-AUC,[4]; measured here: PEO4 Z-AUC,1.19
NS(=O)(=O)Oc1ccc2c3c(c(=O)oc2c1)CCCCC3,Potency,[1],inactive
same,Potency,[3],4.09 µM (active)
same,Potency,[5],18 µM (active)
same,Z-AUC,[4],0.451 (inactive)
same,Z-AUC,[4]; [8],0.12
same,Z-AUC,[4]; measured here: PEO4 Z-AUC,-0.024
Ac-PHSCN-NH2,Potency,[1],inactive
same,Potency,[3],inactive
same,Potency,[5],inactive
same,Z-AUC,[4],-0.465 (inactive)
same,Z-AUC,[4]; [8],0.449
same,Z-AUC,[4]; measured here: PEO4 Z-AUC,0.654
COc1cc(-c2cn(C)c(=O)c3cnccc23)c(OC)cc1CN(C)C,Potency,[1],inactive
same,Potency,[2],8.33 µM (active)
same,Potency,[3],inactive
same,Potency,[5],inactive
same,Z-AUC,[4],-0.443 (inactive)
same,Z-AUC,[4]; [8],-0.655
same,Z-AUC,[4]; measured here: PEO4 Z-AUC,-0.662
CC1(C)SCCN(S(=O)(=O)c2ccc(OCC#CCO)cc2)[C@H]1C(=O)NO,Potency,[1],inactive
same,Potency,[3],inactive
same,Potency,[5],inactive
same,Z-AUC,[4],0.823 (inactive)
same,Z-AUC,[4]; [8],0.238
same,Z-AUC,[4]; measured here: PEO4 Z-AUC,0.33
CN1C[C@@H]2c3ccccc3Oc3ccc(Cl)cc3[C@H]2C1,Potency,[1],inactive
same,Potency,[3],inactive
same,Potency,[5],inactive
same,Z-AUC,[4],1.28 (inactive)
same,Z-AUC,[4]; [8],1.52
same,Z-AUC,[4]; measured here: PEO4 Z-AUC,1.41
Cc1cc(O)cc2c1[C@]1(C)CC[C@H]3C(C)(C)CCC[C@]3(C)[C@H]1C2,"activity change, negative = inhibition",[1],-19.8% [at 5.1 µM] (inactive)
same,"activity change, negative = viability loss",[6],-32.6% [at 4.96 µM] (inactive)
same,outcome,[5],inactive [at 4.52 µM]
same,Z-AUC,[4],1.24 (inactive)
same,Z-AUC,[4]; [8],0.915
same,Z-AUC,[4]; measured here: PEO4 Z-AUC,1
CC(=O)N1CCC(Nc2cc(C(=O)NC[C@H](O)CN3CCc4ccccc4C3)ncn2)CC1,Potency,[1],inactive
same,Potency,[3],inactive
same,Potency,[5],inactive
same,Z-AUC,[4],0.665 (inactive)
same,Z-AUC,[4]; [8],0.224
same,Z-AUC,[4]; measured here: PEO4 Z-AUC,0.188
COc1cc(-c2cn(C)c(=O)c3cnccc23)cc(OC)c1CN(C)C,Potency,[1],inactive
same,Potency,[3],inactive
same,Potency,[5],inactive
same,Z-AUC,[4],1.5 (inactive)
same,Z-AUC,[4]; [8],0.545
same,Z-AUC,[4]; measured here: PEO4 Z-AUC,0.614
C=C1CCC[C@]2(C)C=C3OC(=O)C(C)=C3C[C@@H]12,Potency,[1],inactive
same,Potency,[6],inactive
same,Potency,[5],inactive
same,Z-AUC,[4],0.206 (inactive)
same,Z-AUC,[4]; [8],-0.068
same,Z-AUC,[4]; measured here: PEO4 Z-AUC,-0.0438
CCOc1ccc(-n2c([C@@H](C)N(Cc3cccnc3)C(=O)Cc3ccc(F)c(C(F)(F)F)c3)nc3ncccc3c2=O)cc1,Potency,[1],inactive
same,Potency,[2],18.6 µM (active)
same,Potency,[3],inactive
same,Potency,[5],inactive
same,Z-AUC,[4],1.64 (inactive)
same,Z-AUC,[4]; [8],1.42
same,Z-AUC,[4]; measured here: PEO4 Z-AUC,1.34
Cc1[nH]nc2ncc(C(=O)N3CCC[C@H]3c3ccc(Cl)cc3)cc12,Potency,[1],inactive
same,Potency,[2],0.296 µM (active)
same,Potency,[3],inactive
same,Potency,[5],inactive
same,Z-AUC,[4],-0.0587 (inactive)
same,Z-AUC,[4]; [8],0.0336
same,Z-AUC,[4]; measured here: PEO4 Z-AUC,-0.0502
Cc1nc(C)c(CN2CCN(C(c3ccc(F)cc3)c3ccc(F)cc3)CC2)nc1C,Potency,[1],inactive
same,Potency,[3],inactive
same,Potency,[5],inactive
same,Z-AUC,[4],-0.108 (inactive)
same,Z-AUC,[4]; [8],0.777
same,Z-AUC,[4]; measured here: PEO4 Z-AUC,1.05
CC(=O)[C@]1(N)Cc2c(O)c3c(c(O)c2[C@@H](O[C@H]2C[C@H](O)[C@H](O)CO2)C1)C(=O)c1ccccc1C3=O,Potency,[1],inactive
same,Potency,[3],inactive
same,Potency,[5],inactive
same,Z-AUC,[4],-0.249 (inactive)
same,Z-AUC,[4]; [8],-0.44
same,Z-AUC,[4]; measured here: PEO4 Z-AUC,-0.284
CC[C@@H](C)[C@H]1O[C@]2(CC[C@@H]1C)C[C@@H]1C[C@@H](C/C=C(\C)[C@@H](O[C@@H]3C[C@H](OC)[C@H](O[C@H]4C[C@H](OC)[C@@H](O)[C@H](C)O4)[C@H](C)O3)[C@@H](C)/C=C/C=C3\CO[C@@H]4[C@@H](O)C(C)=C[C@@H](C(=O)O1)[C@]34O)O2,Potency,[7]; HiBiT,27.9 µM (active)
same,Potency,[7]; Viability,31.3 µM (active)
CN(C)CCOc1ccc(-c2nc(-c3ccc4c(c3)CC/C4=N\O)c(-c3ccncc3)[nH]2)cc1,Potency,[6],16.6 µM (active)
same,Potency,[2],10.5 µM (active)
same,Potency,[3],inactive
same,Z-AUC,[4],-0.892 (inactive)
same,Z-AUC,[4]; [8],-1.12
same,Z-AUC,[4]; measured here: PEO4 Z-AUC,-1.55
same,"activity change, negative = inhibition",[7]; HiBiT,24.4% (inactive)
same,"activity change, negative = inhibition",[7]; Viability,-15.1% (inactive)
C[C@@H](O)[C@@H]1NC(=O)[C@H](CCCCN)NC(=O)[C@@H](Cc2c[nH]c3ccccc23)NC(=O)[C@H](Cc2ccccc2)NC(=O)[C@@H](NC(=O)[C@H](N)Cc2ccccc2)CSSC[C@@H](C(=O)N[C@H](CO)[C@@H](C)O)NC1=O,Potency,[1],inactive
same,Z-AUC,[4],0.896 (inactive)
same,Z-AUC,[4]; [8],0.495
same,Z-AUC,[4]; measured here: PEO4 Z-AUC,0.728
C[C@@H](O)[C@@H](C)Oc1nc(Nc2ccc(S(=N)(=O)C3CC3)cc2)ncc1C(F)(F)F (stereo partly specified),Potency,[1],20.8 µM (active)
same,Potency,[3],inactive
same,Potency,[5],inactive
same,Z-AUC,[4],-1.04 (inactive)
same,Z-AUC,[4]; [8],-0.0707
same,Z-AUC,[4]; measured here: PEO4 Z-AUC,-0.563
CC[C@H]1CN2CCc3cc(OC)c(OC)cc3C2C[C@@H]1CC1NCCc2cc(OC)c(OC)cc21 (stereo partly specified),Potency,[7]; HiBiT,0.279 µM (active)
C[C@@]12C(=O)OC(=O)[C@]1(C)[C@H]1CC[C@@H]2O1,Potency,[6],6.61 µM (active)
same,Potency,[2],4.68 µM (active)
same,Potency,[3],inactive
same,Potency,[5],inactive
same,Z-AUC,[4],0.0424 (inactive)
same,Z-AUC,[4]; [8],0.505
same,Z-AUC,[4]; measured here: PEO4 Z-AUC,0.28
same,Potency,[7]; HiBiT,27.9 µM (active)
same,Potency,[7]; Viability,14 µM (active)
